# Assay outcomes from PubChem BioAssay.
# Tau ThT inhib: qHTS for Inhibitors of Tau Fibril Formation, Thioflavin T Binding; recombinant tau K18 P301L, heparin-induced fibrillization, ThT fluorescence; Potency, µM (highest dose often 57.4 µM), most hits filed as inhibitors; 2.1% of 270,000 active; also: nearly all actives have a fitted effect of over 55% in size
# Target sequence (P10636 561-689 P618L limits assumed): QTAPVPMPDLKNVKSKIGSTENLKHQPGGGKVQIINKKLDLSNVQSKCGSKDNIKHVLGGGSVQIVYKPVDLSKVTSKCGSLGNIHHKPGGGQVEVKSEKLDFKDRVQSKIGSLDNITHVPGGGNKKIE
#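 Aggregation was driven by heparin (20 uM final) acting on recombinant tau […] bearing P301L in 100 mM sodium acetate pH 7; fibrils were detected with Thioflavin T.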
# Coupling enz: qHTS Assay for Inhibitors of Fructose-1,6-bisphosphate Aldolase from Giardia Lamblia: Coupling assay counterscreen | 0.67% of 290,000 active | coupling enzyme system counterscreen, AmpLite Red fluorescence | activity change, negative = inhibition, % at 58.2 µM, hits read low; in the data active = activity change below about -30%
#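 Coupling enzymes only (glyceraldehyde-3-phosphate) + compound, at 57.5 uM final, 10 min RT; add substrate/coupling/AmpLite Red mix, 20 min RT; fluorescence ex 525/em 598 nm. Actives flag coupling-system interference.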
# Tau FP inhib: qHTS for Inhibitors of Tau Fibril Formation, Fluorescence Polarization; K18 P301L tau heparin fibrillization, Alexa594 FP, 6 h; Potency, µM (top dose mostly 57.7 µM), most hits filed as inhibitors; Microtubule-associated protein tau (Homo sapiens), P10636; 0.39% of 280,000 active; also: nearly all actives have a fitted effect of over 55% in size
#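 K18 P301L tau (15 uM unlabeled/0.24 uM Alexa 594-labeled, final) + compound + heparin 20 uM final; 100 mM NaOAc pH 7; 6 hr 37 C; ThT 30 uM final added, 1 hr RT; FP ex 555/em 632 nm.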
# Tau fluor counter: Counterscreen qHTS for Inhibitors of Tau Fibril Formation, Fluorescence Polarization; tau K18 P301L (four-repeat tau fragment) Alexa594 fluorescence, heparin fibrillization; Potency, µM (titrated, usually from 57.7 µM); 0.93% of 280,000 active; also: nearly all actives have a fitted effect of over 55% in size
#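 Human K18 P301L tau (15 uM unlabeled plus 0.24 uM Alexa 594-labeled, final) in 100 mM sodium acetate pH 7 was mixed with compound and 20 uM heparin and incubated 6 hr at 37 C.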
# Sfp PPTase inh: qHTS Assay for Inhibitors of Bacillus subtilis Sfp phosphopantetheinyl transferase (PPTase); Biochemical Sfp PPTase activity, qHTS; Potency, µM, usual class: inhibitors; 3.5% of 310,000 active;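 also: the enzyme is Sfp with the accession as filed and its product quenches rhodamine fluorescence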
#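 Buffer: 50 mM Hepes-Na pH 7.6, 10 mM MgCl2, 0.01% Nonidet P-40, 0.01% BSA. Enzyme 15 nM, pre-exposed to compound 15 min; substrates then added and fluorescence change tracked over 30 min.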
# A number is an active result; n = inactive; u = inconclusive; x = not tested or not shown; ! = not active in a repeat; [ ] = dose if it differs, or a comment. An excerpt weighted towards active compounds, which were near 5.2% of everything screened. Unless noted, calls follow the shape of the dose curve; as a rule, active = well fitted curve in the direction sought with a large enough effect; inconclusive = small, poorly fitted or top-dose-only effect, or another doubt; inactive = no such curve, though single readings can be large; an effect the other way counts as inactive or inconclusive.
SMILES,Tau ThT inhib,Coupling enz,Tau FP inhib,Tau fluor counter,Sfp PPTase inh
CCc1ccc(NC(=O)c2sc3nc(C)cc(C)c3c2NC(=O)c2ccccc2OC)cc1,n,x,n,n,x
CN(C)c1ccc(-c2nc3ccccn3c2/N=C/c2ccc(Br)cc2)cc1,14.1µM,n,u,u,n
O=[N+]([O-])c1cccc(/C=N/Nc2nnc(-c3ccccc3)c(-c3ccccc3)n2)c1,n,n,n,n,n
c1ccc(-c2nc(N3CCCCCC3)c3ccccc3n2)nc1,n,n,n,n,n
Nn1cnnc1N/N=C/c1ccc(Cl)c([N+](=O)[O-])c1,25.1µM,n,u,n,u
COCCn1c(C)cc(C(=O)COc2cccnc2[N+](=O)[O-])c1C,n,n,n,n,n
Cc1cc(/C=N/n2cnnc2)c(C)n1-c1ccc(OCc2ccc(Cl)cc2Cl)cc1,u,n,n,n,35.5µM
Cc1cc(C)c(Cn2c(=O)n(CCCCCC(=O)NCc3ccc4c(c3)OCO4)c(=O)c3sccc32)c(C)c1,n,x,n,n,x
COC(=O)c1ccc(-c2nc3cc(Cl)c(N)cc3s2)cc1,u,-32,n,n,n
COc1ccc(Nc2cc(C(=O)NCCCN3CCN(c4ccc(OC)cc4)CC3)c3ccccc3n2)cc1,14µM,x,n,4µM[quencher],x
Cc1ccc(C(C[N+](=O)[O-])c2c(C)[nH]n(-c3ccccc3)c2=O)cc1 (stereo not drawn),u,-32,n,n,n
Cc1cccc2cc(C(c3nnnn3C3CCCC3)N3CCOCC3)c(=O)[nH]c12 (stereo not drawn),n,n,n,n,n
CN(C)c1ccc(N/C=C/C(=O)C(C)(C)C)cc1,15.8µM,n,u,u,50.1µM
CCCNC(=O)c1ccc2nc(-c3ccccc3)c(-c3ccccc3)nc2c1,n,n,n,n,n
COc1cc(/C=N/NC(=O)c2ccc(C)nc2)cc([N+](=O)[O-])c1O,u,n,n,n,n
Cc1nn(Cc2ccc(Cl)cc2)c(C)c1NC(=O)c1cc(-c2ccco2)on1,n,n,n,n,n
Cc1nc(SCC(=O)Nc2nc3ccccc3s2)c(C#N)c(C)c1C,n,n,n,n,50µM
COc1ccc(C(=O)/C(C#N)=N/Nc2cccc([N+](=O)[O-])c2)cc1,7.9µM,n,n,u,n
Cc1ccc(-c2ccc(C(=O)O)[nH]2)cc1,n,n,n,n,n
CCCCc1nn2c(=O)cc(COC(=O)C(C)Oc3ccccc3)nc2s1 (stereo not drawn),n,x,n,n,x
O=C(Nc1ccc(Br)cc1F)N1CC=C(c2c[nH]c3ccccc23)CC1,8.9µM,x,n,8.9µM[quencher],x
COc1cc(/C=C2\C(=O)N(C)C(=S)N2C)ccc1O,u,n,n,n,n
COc1ccc2oc(-c3ccc(C)c(NC(=O)c4ccc(N5CCCCC5)c([N+](=O)[O-])c4)c3)nc2c1,n,x,u,n,x
CCOC(=O)c1sc(N2C(=O)C(O)=C(C(=O)c3ccco3)C2c2ccc(C)o2)nc1C (stereo not drawn),x,n,x,x,40µM
CCc1cccc(CC)c1NC(=O)C(Cc1ccccc1)NS(=O)(=O)c1cccc2nsnc12 (stereo not drawn),n,x,n,n,x
SMILES,Tau ThT inhib,Coupling enz,Tau FP inhib,Tau fluor counter,Sfp PPTase inh
O=c1c(C/C=C/c2ccccc2)c(O)ccn1Cc1cccc(Cl)c1,n,n,u,n,n
O=C(O)/C=C/c1ccc2noc(-c3ccccc3)c2c1,n,n,n,n,50µM
N#Cc1cc(N)ccc1Sc1ccccc1,n,n,u,u,n
CCc1ccc(Cn2c(CNS(=O)(=O)c3ccc4c(c3)CCCC4)nc3cccnc32)cc1,n,x,n,n,x
Cc1cc(C)nc(SCC(=O)NC2CCCC2)n1,n,n,n,n,n
COc1ccc(S(=O)(=O)N(CC(=O)Nc2cccnc2)c2ccc(C)cc2)cc1OC,n,x,n,n,x
Cn1cnnc1Sc1ccc(C(=O)OCC(=O)Nc2ccccc2)cc1[N+](=O)[O-],n,n,n,n,n
OCCN(Cc1ccccc1)Cc1cccc(Cl)c1Cl,n,n,n,n,u
Cc1ccc(C)c(NS(=O)(=O)c2cc3c(cc2Cl)NC(=O)CO3)c1,n,x,n,14µM[quencher],x
O=c1c(-c2ccco2)[n+]([O-])c2ccccc2n1OCc1c(F)cccc1F,u,n,n,n,50.1µM
Nn1cnnc1N/N=C/c1ccc(F)cc1,x,n,x,x,56.2µM
CC(/C=C/c1ccc(Cl)o1)=C\C(=O)O,u,n,u,n,32µM
CC1=CC(=C2C(=O)c3ccccc3C2=O)C=C(C)N1Cc1ccco1,18µM,n,n,n,45µM
Cc1ccc(N2C(=O)CC(Sc3nc4ccccc4o3)C2=O)cc1Cl (stereo not drawn),u,n,n,n,50µM
C(=N\NC1=Nc2cccc3cccc1c23)/c1ccccn1,2.82µM,n,n,u,44.7µM
O=S(=O)(Nc1c(S(=O)(=O)c2ccccc2)c2nc3ccccc3nc2n1C1CCCCC1)c1ccccc1,u,-53.0,u,n,n
CN(C)c1ccc(N/C=C/C(=O)c2ccccc2)cc1,1.78µM,n,n,u,20µM
O=[N+]([O-])c1ccc(-c2csc(N3CCc4ccccc4C3)n2)cc1,5.01µM,n,n,u,n
Cc1ccccc1N1C(=O)c2sc3nc4c(c(=O)n3c2C1=O)CCC4,u,n,u,n,22µM
CCN(C(=O)CCc1nc(-c2ccc(C)cc2)no1)c1cccc(C(F)(F)F)c1,u,x,n,n,x
CCOc1ccc(/C=C2\SC(=S)N(Nc3ccccc3)C2=O)cc1OC,u,n,n,n,u
COc1ccccc1N1CCN(C(=O)c2cc(=O)c3ccc(C)cc3o2)CC1,x,n,x,x,n
COc1ccc(N=CC2=C(O)c3ccccc3C2=O)cc1,2.2µM,n,n,n,n
CCN(c1ccccc1)c1cc2ccccc2c(=O)[nH]1,x,-34.4,x,x,n
O=C(O)c1ccc(CCN2CCN(CC=Cc3ccc(Cl)cc3)CC2)cc1,x,n,x,x,n
C=CCOC(=O)C1=C(C)NC(SCC(=O)Nc2nccs2)=C(C#N)C1c1ccc(Cl)cc1 (stereo not drawn),n,n,u,10µM[quencher],n
O=C(Nc1cc(S(=O)(=O)N2CCOCC2)ccc1N1CCCC1)c1ccc2c(c1)S(=O)(=O)c1ccccc1C2=O,25µM,n,u,u,10µM
